M1 PAM parental = nonselective calcium activators in parental CHO-K1 cells, primary screen, counter-screen for M1 PAM project, cell-based, Fluo-8 calcium fluorescence, full deck, 1536-well; activation, % at 3 µM; ATP EC20; 0% at ATP EC20, 100% at ATP max; hit rate 0.02% among 360,000; AID 602247, 2012;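 active = activation above the run cutoff, the mean activation of all test compounds plus 3 SD, cut at about 40% in these data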;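 note: peak over basal fluorescence ratio in a 140 s read after ATP addition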
M1 ag parental = counter-screen for M1 agonists: effect in parental CHO-K1 cells; hit rate 0.48% among 360,000; Fluo-8 calcium fluorescence; scaled to maximal ATP response, vehicle zero; activation, % at 3 µM; in the data active = activation above about 15%;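 note: untransfected CHO-K1 host cells lacking M1 receptor as counterscreen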
M1 PAM = human M1 muscarinic receptor positive allosteric modulators, primary screen, CHO-K1 cells, Fluo-8 calcium fluorescence, 1536-well | Muscarinic acetylcholine receptor M1 (Homo sapiens), P11229 | CHO-K1 hM1, ACh EC20; 0% = ACh EC20, 100% = maximal ACh | activation, % at 3 µM | hit rate 0.088% among 360,000; in the data active = activation above about 19%, passing the limit was not always enough
Target sequence (P11229 whole entry, looked up): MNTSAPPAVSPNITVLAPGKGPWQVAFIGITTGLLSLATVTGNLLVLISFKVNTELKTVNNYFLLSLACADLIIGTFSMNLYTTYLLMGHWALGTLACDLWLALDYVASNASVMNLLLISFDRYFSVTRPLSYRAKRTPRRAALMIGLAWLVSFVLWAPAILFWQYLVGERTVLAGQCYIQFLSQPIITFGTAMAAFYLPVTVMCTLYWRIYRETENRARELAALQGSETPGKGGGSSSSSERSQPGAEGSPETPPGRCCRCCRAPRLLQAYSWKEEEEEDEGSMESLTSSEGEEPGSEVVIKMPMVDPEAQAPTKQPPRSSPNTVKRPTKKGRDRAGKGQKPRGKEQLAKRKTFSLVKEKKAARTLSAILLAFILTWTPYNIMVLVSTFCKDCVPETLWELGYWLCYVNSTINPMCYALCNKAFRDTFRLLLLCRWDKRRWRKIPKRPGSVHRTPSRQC
CHRM1 antagonist = human M1 muscarinic receptor antagonists, primary screen, CHO-K1 cells, Fluo-8 calcium fluorescence, 1536-well | inhibition, % at 3 µM | hit rate 1.3% among 360,000 | AID 588852, 2011 | Muscarinic acetylcholine receptor M1 (Homo sapiens), P11229 | CHO-K1 hM1, ACh EC80 antagonist;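 active = percent inhibition above its own plate's cutoff, namely the mean of that plate's compound wells plus 3 SD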;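 note: peak over basal fluorescence ratio during 140 s after agonist addition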
CHO-K1 Ca antag = M1 antagonist counterscreen hit in parental CHO-K1 cells | ATP-induced calcium, Fluo-8 fluorescence | inhibition, % at 3 µM | hit rate 0.6% among 360,000;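 active = inhibition above a per-plate cutoff, the plate's mean sample inhibition plus 3 SD, cut at about 24% in these data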
CHRM1 agonist = human M1 muscarinic receptor agonists, primary screen, Fluo-8 calcium fluorescence, CHO-K1 cells, HTS | Muscarinic acetylcholine receptor M1 (Homo sapiens), P11229 | CHO-K1 hM1, agonist mode; 0% DMSO, 100% acetylcholine EC100 | activation, % at 3 µM | hit rate 0.33% among 360,000;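 active = activation above the run's mean compound activation plus 3 SD, cut at about 16% in these data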;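 note: peak over basal fluorescence ratio within a 140 s kinetic read after compound addition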
Each line names hits and unclear results; the compound was inactive in the other large screens. The list is not random: actives were taken first. Their share in the collection is about 2.3%.

COc1ccc(CCC(=O)OCC(=O)Nc2sccc2C(N)=O)cc1OC	CHO-K1 Ca antag 26
COc1ccc(Cl)cc1-c1cc(C(=O)Nc2ccc(C)c(NS(C)(=O)=O)c2)[nH]n1	none
CCOC(=O)Cc1csc(NC(=O)c2csc(C)c2)n1	none
COc1ccc(OC)c(NC(=O)Nc2nc(C(N)CCc3ccccc3)cs2)c1 (stereo not drawn)	none
CC(C)(C)c1cc(C2=CSC3=NCCN23)cc(C(C)(C)C)c1O	CHRM1 antagonist 36
CCNC(=O)C1(C)CCCN(C(=O)c2ccccc2Br)C1 (stereo not drawn)	none
CCc1cc(C(=O)NCC(c2ccco2)N2CCCCC2)sc1C (stereo not drawn)	CHRM1 antagonist 29
Cc1ccc(NC(=O)C2(C)CCN2C(=O)CC(c2ccccc2)c2ccccc2)cc1 (stereo not drawn)	none
CCOC(=O)C1CCCN(Cc2nc(N)nc(Nc3ccccc3OC)n2)C1 (stereo not drawn)	CHRM1 agonist 19.5
NC(CCc1ccccc1)c1csc(NC(=O)Nc2cccc(C(F)(F)F)c2)n1 (stereo not drawn)	none
O=C(Nc1cccc(C(F)(F)F)c1)N1CCC(c2nc(-c3ccc(F)cc3)no2)CC1	CHRM1 antagonist 65
COc1cccc(N2CCN(C(=O)c3ccc(OC)c(S(=O)(=O)NC4CC4)c3)CC2)c1	none
Cc1onc(-c2ccccc2)c1C(=O)NNC(=S)NC(=O)/C=C/c1ccccc1	M1 ag parental 21.0, CHRM1 agonist 40.4
COc1ccc(NS(=O)(=O)c2cccc(C(=O)NCC(c3ccccc3OC)N3CCCC3)c2)cc1 (stereo not drawn)	CHRM1 antagonist 82
Cc1ccc([C@H]2N[C@]3(CCCN(Cc4ccc(Br)cc4)C3=O)[C@H]3C(=O)N(Cc4ccccc4)C(=O)[C@@H]23)cc1	none
Cc1ccc(NC(=O)C2CCN(S(=O)(=O)c3cccc4nonc34)CC2)cc1	none
C[C@@H]1CN([C@H](C)CO)C(=O)c2cc(Br)cnc2O[C@H]1CN(C)C	none
O=C1CN(C(=O)c2ccccc2)C(c2ccccc2)c2cc(F)ccc2N1 (stereo not drawn)	none
Nc1c(C(=O)C2CC2)sc2nc(-c3cccs3)cc(C(F)(F)F)c12	CHRM1 agonist 19.0
CCOc1cc(/C=C(/C#N)c2ccc(F)cc2)ccc1OCc1ccc(C(=O)O)o1	M1 PAM 22.9
O=CN1Cc2[nH]c3ccccc3c2N(c2ccc(Cl)cc2)C1=O	CHO-K1 Ca antag 27
CN(c1ccccc1C(=O)Nc1ccccc1C(=O)NCc1ccco1)S(C)(=O)=O	CHO-K1 Ca antag 35.4
COc1cccc(C(=O)NCCS(=O)(=O)N2CCN(c3ccccc3)CC2)c1OC	none
CCOc1ccc(C(=O)NCC(=O)OCc2cc([N+](=O)[O-])cc3c2OCOC3)cc1OCC	none
O=[N+]([O-])C(/C=C(\Cl)[N+](=O)[O-])=C1N(Cc2ccc(Cl)nc2)CCN1Cc1ccc(Cl)nc1	none
CCC(Oc1ccc(C)cc1)C(=O)Nc1ccc(S(=O)(=O)Nc2nccs2)cc1 (stereo not drawn)	CHRM1 agonist 19
Cc1ccc(Nc2nc(-c3c(C)nc4ncccn34)cs2)cc1	none
COc1ccccc1N(C)S(=O)(=O)c1ccc(C(=O)NCC(c2ccco2)N2CCCCC2)cc1 (stereo not drawn)	none
C[C@H](c1ccccc1)N1C[C@H](COCc2ccccc2)Oc2cc(N3CCC[C@H]3C(N)=O)ccc2S1(=O)=O	none (no result: M1 PAM, CHRM1 antagonist, CHRM1 agonist)
Cc1ccc(NS(=O)(=O)c2ccc(-n3cccn3)cc2)cc1Cl	none
Fc1ccc(NC(=S)N2CCCN(c3ccc(C(F)(F)F)cn3)CC2)c(F)c1	CHRM1 antagonist 33.9, CHO-K1 Ca antag 24.3
COCCN1C[C@@H](CO)O[C@@H](n2cnc3c(NCCO)ncnc32)C1	none
Cc1cc(/C=C2/SC(=S)N(c3cccc(Cl)c3)C2=O)c(C)n1-c1cccnc1	CHRM1 antagonist 27
COc1ccc(Oc2c(C)oc3c(CN(C)C)c(O)ccc3c2=O)cc1	CHRM1 antagonist 32
COc1ccc(O)c(CN2CCN(C/C=C/c3ccccc3)CC2)c1	none

Assay outcomes as filed in PubChem BioAssay.
